Test results published in PubChem BioAssay.
Active and inactive are the calls of the source. Unless noted, no rule for the calls is given here.

Assays:
[1] = test system: XIP peptide (Xip251-270) binding; experiment: XIP fragment 251-270 binding compounds – biochemical, small-molecule microarray, fluorescence 635/667 nm, 0.1 µg/mL protein, primary screen (AID 1182); conditions: fluorescent protein binding, 635 nm, higher = more signal, called active from +8 up or from −8 down
[2] = test system: XIP peptide (Xip251-270); experiment: compounds binding XIP fragment 251-270 – biochemical, small-molecule microarray, fluorescence 635/667 nm, 0.5 µg/mL protein, primary screen (AID 1183); conditions: fluorescence 635 nm, higher = more signal
[3] = blood-stage malaria parasite viability loss – strain 3D7, DAPI fluorescence, 100 nL, primary screen (AID 1184);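 also: parasites grown inside human red blood cells in medium with human serum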; conditions: P. falciparum 3D7 growth, 3 d, higher = more signal
[4] = biological target: Homeobox protein Hox-A13 (Mus musculus) (UniProt Q62424); experiment: disruptors of Hoxa13 oligonucleotide interaction – biochemical, fluorescence polarization, labeled oligonucleotide, primary screen (AID 1185); conditions: Hoxa13:DNA binding, 15 min, higher = more signal, called active from +8 up or from −8 down
Homeobox protein Hox-A13 (Mus musculus), sequence (Q62424 whole entry, looked up): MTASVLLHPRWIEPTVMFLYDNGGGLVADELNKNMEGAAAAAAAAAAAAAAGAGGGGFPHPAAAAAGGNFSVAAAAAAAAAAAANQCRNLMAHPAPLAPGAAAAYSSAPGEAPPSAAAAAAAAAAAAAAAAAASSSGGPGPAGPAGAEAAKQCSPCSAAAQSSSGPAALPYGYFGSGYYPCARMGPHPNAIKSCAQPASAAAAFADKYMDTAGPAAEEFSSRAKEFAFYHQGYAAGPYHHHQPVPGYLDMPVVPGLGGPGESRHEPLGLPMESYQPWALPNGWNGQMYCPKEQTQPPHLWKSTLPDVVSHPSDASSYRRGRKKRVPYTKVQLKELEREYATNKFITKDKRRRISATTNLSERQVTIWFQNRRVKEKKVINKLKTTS

[5] = blockers of DNA damage checkpoint Chk1 activation – imaging, HeLa, hydroxyurea, phospho-Chk1 antibody, percent positive cells, primary screen (AID 1186); conditions: hydroxyurea-induced phospho-Chk1 immunofluorescence imaging, higher = more signal
[6] = blockers of DNA damage checkpoint Chk1 activation – imaging, HeLa, hydroxyurea, phospho-Chk1 nuclear intensity, primary screen (AID 1187); conditions: hydroxyurea-induced phospho-Chk1 immunofluorescence imaging, higher = more signal

Row | SMILES | composite z-score [1] | composite z-score [2] | z-score [3] | z-score [4] | z-score [5] | z-score [6]
1 | Cc1ccc(F)cc1S(=O)(=O)N[C@@H]1CCN(Cc2ccc(-c3ccccc3)cc2)C1 | 0.765 (inactive) | 0.479 | -1.89 | -4.9 (inactive) | -0.23 (inactive) | -0.0784 (inactive)
2 | COCCOC(=O)N1C(=O)[C@@]2(c3cc(C#CCC(C(=O)OC)C(=O)OC)ccc31)[C@H](C(=O)N1CCCCCCC1)[C@H]1C(=O)O[C@H](c3ccccc3)[C@H](c3ccccc3)N1[C@@H]2c1ccc(OCCO)cc1 | 0.968 (inactive) | 0.746 | -1.79 | -15.8 (active) | -0.479 (inactive) | -0.719 (inactive)
3 | CCOC(=O)C[C@H]1[C@H](OC(=O)c2ccc(-c3ccccc3)cc2)[C@@H](NC(=O)Cc2ccc(OC)cc2)c2cc(OCCCO)ccc2N1C(=O)c1ccc2ccccc2n1 | -0.0562 (inactive) | 0.111 | 0.351 | -2.51 (inactive) | -0.42 (inactive) | -0.0198 (inactive)
4 | Cc1ccc(S[C@]2(C(=O)O)CC(=O)N(C3Cc4ccccc4C3)[C@@H]2c2ccc(CO)cc2I)cc1 | -0.33 (inactive) | 0.464 | -0.111 | -2.79 (inactive) | 0.229 (inactive) | 0.584 (inactive)
5 | C=CCOC(=O)[C@H]1[C@@H]2C(=O)O[C@@H](c3ccccc3)[C@@H](c3ccccc3)N2[C@@H](c2ccc(OCCOC(=O)[C@@H]3C[C@@H]4C(=O)N5CCC[C@H]5C(=O)N4[C@@H]3c3ccc(O)cc3)cc2)[C@]12C(=O)Nc1ccccc12 | 0.188 (inactive) | 0.838 | -1.8 | 1.28 (inactive) | -0.788 (inactive) | -0.507 (inactive)
6 | CC(C)N1C(=O)c2ccccc2[C@@H](C(=O)NCCCN(C)C)[C@@H]1c1ccc(CO)cc1 | -0.361 (inactive) | -0.428 | -1.26 | -2.54 (inactive) | -0.0028 (inactive) | -0.321 (inactive)
7 | COc1ccc(C(=O)Nc2cccc(CN3C(=O)[C@@]4(O[C@@H](CCn5cc(CCO)nn5)[C@H]([Si](C)(C)c5ccc(OC)cc5)[C@H]4C)c4ccccc43)c2)cc1 | 0.201 (inactive) | 0.393 | -2.65 | -3.85 (inactive) | 0.103 (inactive) | 0.199 (inactive)
8 | CO[C@H]1O[C@H](CO)[C@@H](OC(=O)Nc2ccc(Oc3ccccc3)cc2)[C@H](OC(=O)Nc2ccccc2)[C@H]1OC(=O)Nc1ccccc1 | 1.21 (inactive) | 0.916 | -2.21 | -1.38 (inactive) | -0.444 (inactive) | -0.307 (inactive)
9 | COc1ccc(C(O)C2C=CC3C(=O)N(C)C(=O)C3N2Nc2ccccc2)cc1OCc1ccccc1 (configuration not stated) | 0.492 (inactive) | 0.879 | 0.039 | -4.69 (inactive) | 0.593 (inactive) | 0.344 (inactive)
10 | O=C1c2ccccc2[C@@]2(Cc3ccccc3N(Cc3ccccc3)C2=O)[C@H](c2ccc(CO)cc2)N1C1CCCCC1 | -0.204 (inactive) | 0.299 | -0.0438 | -1.21 (inactive) | 0.0191 (inactive) | 0.359 (inactive)
11 | Cc1c(NC(=O)CC#N)c(=O)n(-c2ccccc2)n1C | 0.248 (inactive) | 0.0029 | -0.0049 | -0.631 (inactive) | 0.123 (inactive) | 0.239 (inactive)
12 | NCCCCCCNC(=O)[C@H]1C[C@H]2C(=O)NCC(=O)N2[C@H]1c1cccc(OCCO)c1 | 2.26 (inactive) | 0.814 | 0.005 | -2.07 (inactive) | 0.234 (inactive) | 0.495 (inactive)
13 | CC(C)N1C(=O)C[C@@](C(=O)NCc2ccccc2)(c2ccc([N+](=O)[O-])cc2)[C@H]1c1ccc(CO)cc1 | 0.168 (inactive) | 0.524 | -0.688 | -1.27 (inactive) | -0.293 (inactive) | -0.128 (inactive)
14 | CCOC(=O)C[C@H]1[C@H](OC(=O)c2ccccc2-c2ccccc2)[C@@H](NC(=O)Cc2ccc(OC)cc2)c2cc(OCCCO)ccc2N1C(=O)c1ccccc1 | 0.277 (inactive) | 0.127 | -1.6 | -3.88 (inactive) | 0.422 (inactive) | 0.137 (inactive)
15 | COCCCNC(=O)[C@@]1(CCC(=O)OC(C)(C)C)N=C(c2ccc(OCCCO)cc2)O[C@H]1c1ccccc1CN=[N+]=[N-] | 0.748 (inactive) | 0.761 | -1.99 | -5.33 (inactive) | -0.376 (inactive) | -0.101 (inactive)
16 | CCCCC=C[C@@H](NC(=O)c1ccc(C(=O)OC)cc1)c1ccccc1 | 2.97 (inactive) | 0.0677 | -1.38 | -4.21 (inactive) | 0.492 (inactive) | 0.256 (inactive)
17 | C=C(COC)C(=O)CC[C@H](OC(C)=O)c1cccc(OCCO)c1 | 0.623 (inactive) | -0.762 | -2.3 | -4.76 (inactive) | 0.305 (inactive) | -0.0656 (inactive)
